Data published in the supplement of paper PMC11732987, “Enantioselective OTUD7B fragment discovery through chemoproteomics screening and high-throughput optimisation” (Communications Chemistry, 2025).

How the values were obtained:
Assay in all cases: log2 ratio of Biotin-Ahx-Ub-VS probe labelling (fragment/DMSO); higher = less target engagement (more negative = stronger competition), active = hit call of the paper (q ≤ 0.05, log2 ratio ≤ -1)
Conditions in all cases: compound concentration: 200 uM; treatment time: 3 h
USP34 = USP34 (UniProt Q70CQ2)
Outline: (§1)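 The table lists average log2 ratios of fragment over vehicle, from an unpaired t-test on global-median-normalised Spectronaut label-free quantities. Proteins with ≥2 unique peptides were used. Samples were HEK293T lysate (495 µg) treated in triplicate with fragment at 200 µM or vehicle for 3 h, then with Biotin-Ahx-Ub-VS (0.5 µM final) for 1 h, with labelled DUBs NeutrAvidin-enriched and run by diaPASEF LC-MS/MS.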

USP36 = target: T1, USP36 (UniProt Q9P275)
T1 sequence (whole entry): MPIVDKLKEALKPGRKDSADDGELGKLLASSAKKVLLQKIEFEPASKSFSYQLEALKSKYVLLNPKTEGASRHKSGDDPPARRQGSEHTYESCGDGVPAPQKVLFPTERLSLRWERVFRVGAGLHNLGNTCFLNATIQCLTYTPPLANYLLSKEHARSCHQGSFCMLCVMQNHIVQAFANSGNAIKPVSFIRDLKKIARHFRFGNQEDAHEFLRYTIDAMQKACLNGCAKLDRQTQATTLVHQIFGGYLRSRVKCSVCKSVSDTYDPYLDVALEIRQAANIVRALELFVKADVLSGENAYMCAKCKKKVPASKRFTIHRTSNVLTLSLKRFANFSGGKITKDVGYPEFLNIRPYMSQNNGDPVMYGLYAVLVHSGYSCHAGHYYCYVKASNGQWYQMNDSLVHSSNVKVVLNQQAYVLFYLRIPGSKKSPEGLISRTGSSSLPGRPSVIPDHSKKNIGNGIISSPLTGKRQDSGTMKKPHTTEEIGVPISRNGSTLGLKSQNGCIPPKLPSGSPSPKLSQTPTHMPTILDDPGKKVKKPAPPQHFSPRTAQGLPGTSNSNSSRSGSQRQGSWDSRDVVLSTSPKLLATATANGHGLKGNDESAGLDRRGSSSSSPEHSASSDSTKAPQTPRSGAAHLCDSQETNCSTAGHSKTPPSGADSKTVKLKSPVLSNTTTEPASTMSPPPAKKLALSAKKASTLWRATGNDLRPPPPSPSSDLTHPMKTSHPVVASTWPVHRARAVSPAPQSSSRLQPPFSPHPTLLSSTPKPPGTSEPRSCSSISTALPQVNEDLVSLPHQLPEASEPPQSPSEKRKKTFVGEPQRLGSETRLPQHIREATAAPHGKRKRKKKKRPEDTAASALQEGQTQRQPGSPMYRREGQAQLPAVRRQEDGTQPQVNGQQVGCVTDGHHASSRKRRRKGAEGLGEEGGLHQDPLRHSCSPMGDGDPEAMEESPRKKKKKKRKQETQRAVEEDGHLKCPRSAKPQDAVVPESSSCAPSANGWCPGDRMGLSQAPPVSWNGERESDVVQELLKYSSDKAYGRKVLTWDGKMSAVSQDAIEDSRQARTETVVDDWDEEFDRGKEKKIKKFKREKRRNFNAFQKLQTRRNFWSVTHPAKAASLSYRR
Outline: as §1

USP38 = target: T2, USP38 (UniProt Q8NB14)
T2 sequence (whole entry): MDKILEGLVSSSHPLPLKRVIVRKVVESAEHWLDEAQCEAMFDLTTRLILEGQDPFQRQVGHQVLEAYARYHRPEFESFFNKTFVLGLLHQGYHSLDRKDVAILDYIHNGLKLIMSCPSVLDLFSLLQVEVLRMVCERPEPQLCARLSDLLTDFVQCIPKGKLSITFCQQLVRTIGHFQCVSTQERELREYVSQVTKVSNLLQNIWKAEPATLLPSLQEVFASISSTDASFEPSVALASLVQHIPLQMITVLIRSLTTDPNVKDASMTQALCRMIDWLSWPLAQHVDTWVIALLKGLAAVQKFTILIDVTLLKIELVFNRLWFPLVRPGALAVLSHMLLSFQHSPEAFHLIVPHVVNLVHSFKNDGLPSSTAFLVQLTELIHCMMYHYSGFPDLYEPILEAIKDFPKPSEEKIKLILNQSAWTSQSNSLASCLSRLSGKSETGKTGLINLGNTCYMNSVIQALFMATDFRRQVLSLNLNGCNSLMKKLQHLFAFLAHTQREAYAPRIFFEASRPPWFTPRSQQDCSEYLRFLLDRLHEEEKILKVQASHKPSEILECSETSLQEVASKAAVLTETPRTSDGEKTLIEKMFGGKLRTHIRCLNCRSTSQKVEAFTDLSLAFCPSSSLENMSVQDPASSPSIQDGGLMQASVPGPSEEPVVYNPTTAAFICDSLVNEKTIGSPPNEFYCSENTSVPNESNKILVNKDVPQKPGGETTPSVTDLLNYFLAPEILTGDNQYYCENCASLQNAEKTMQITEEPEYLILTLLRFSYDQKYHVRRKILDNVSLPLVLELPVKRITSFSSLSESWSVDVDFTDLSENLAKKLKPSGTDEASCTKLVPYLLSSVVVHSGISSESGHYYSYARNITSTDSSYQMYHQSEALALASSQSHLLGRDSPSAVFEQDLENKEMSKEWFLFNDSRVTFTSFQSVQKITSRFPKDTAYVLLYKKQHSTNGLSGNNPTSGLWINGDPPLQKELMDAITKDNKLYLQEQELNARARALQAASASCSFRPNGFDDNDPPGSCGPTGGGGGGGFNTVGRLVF
Outline: as §1

USP39 = target: T3, USP39 (UniProt Q53GS9)
T3 sequence (whole entry): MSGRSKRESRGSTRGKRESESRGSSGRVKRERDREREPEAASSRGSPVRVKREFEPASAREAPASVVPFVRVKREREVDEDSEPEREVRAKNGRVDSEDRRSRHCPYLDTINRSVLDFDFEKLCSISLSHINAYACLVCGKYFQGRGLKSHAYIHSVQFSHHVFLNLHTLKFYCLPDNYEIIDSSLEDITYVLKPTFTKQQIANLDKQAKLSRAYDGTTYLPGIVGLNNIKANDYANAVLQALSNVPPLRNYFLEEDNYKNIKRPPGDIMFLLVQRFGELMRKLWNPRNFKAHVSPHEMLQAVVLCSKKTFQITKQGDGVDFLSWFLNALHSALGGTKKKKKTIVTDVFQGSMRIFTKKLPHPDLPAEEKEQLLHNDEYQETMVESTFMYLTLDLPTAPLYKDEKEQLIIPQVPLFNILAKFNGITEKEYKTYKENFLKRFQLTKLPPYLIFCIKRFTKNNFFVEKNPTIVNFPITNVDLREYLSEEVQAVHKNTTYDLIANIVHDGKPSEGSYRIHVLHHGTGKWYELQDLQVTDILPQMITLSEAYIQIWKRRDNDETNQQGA
Outline: as §1

USP4 = target: T4, USP4 (UniProt Q13107)
T4 sequence (whole entry): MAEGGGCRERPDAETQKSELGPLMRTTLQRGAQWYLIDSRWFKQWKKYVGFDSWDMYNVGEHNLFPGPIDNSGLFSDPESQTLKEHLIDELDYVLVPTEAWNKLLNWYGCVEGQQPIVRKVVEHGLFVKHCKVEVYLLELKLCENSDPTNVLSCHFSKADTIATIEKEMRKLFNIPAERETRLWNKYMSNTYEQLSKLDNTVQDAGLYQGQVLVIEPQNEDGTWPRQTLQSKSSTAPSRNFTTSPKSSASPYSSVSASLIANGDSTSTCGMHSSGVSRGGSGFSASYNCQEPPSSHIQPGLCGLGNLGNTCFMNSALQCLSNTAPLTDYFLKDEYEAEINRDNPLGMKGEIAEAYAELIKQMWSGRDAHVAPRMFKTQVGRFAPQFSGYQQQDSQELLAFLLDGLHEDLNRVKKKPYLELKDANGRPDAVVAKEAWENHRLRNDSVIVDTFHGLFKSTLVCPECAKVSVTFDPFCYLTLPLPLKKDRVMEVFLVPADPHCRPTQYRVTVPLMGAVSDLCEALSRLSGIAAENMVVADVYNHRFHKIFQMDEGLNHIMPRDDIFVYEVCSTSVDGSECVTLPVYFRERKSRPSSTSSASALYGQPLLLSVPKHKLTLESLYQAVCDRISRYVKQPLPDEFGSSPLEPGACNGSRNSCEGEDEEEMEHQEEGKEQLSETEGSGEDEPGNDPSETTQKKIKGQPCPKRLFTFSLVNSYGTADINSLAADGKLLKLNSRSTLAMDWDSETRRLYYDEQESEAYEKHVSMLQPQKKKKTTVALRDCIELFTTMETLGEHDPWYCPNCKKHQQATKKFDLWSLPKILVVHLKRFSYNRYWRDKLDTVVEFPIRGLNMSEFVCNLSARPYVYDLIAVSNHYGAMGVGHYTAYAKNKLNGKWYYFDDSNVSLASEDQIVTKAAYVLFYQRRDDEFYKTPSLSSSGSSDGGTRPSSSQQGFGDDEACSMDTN
Outline: as §1

Measured: log2 ratio of Biotin-Ahx-Ub-VS probe labelling

USP34, sequence (Q70CQ2 whole entry, the tested form may be a part): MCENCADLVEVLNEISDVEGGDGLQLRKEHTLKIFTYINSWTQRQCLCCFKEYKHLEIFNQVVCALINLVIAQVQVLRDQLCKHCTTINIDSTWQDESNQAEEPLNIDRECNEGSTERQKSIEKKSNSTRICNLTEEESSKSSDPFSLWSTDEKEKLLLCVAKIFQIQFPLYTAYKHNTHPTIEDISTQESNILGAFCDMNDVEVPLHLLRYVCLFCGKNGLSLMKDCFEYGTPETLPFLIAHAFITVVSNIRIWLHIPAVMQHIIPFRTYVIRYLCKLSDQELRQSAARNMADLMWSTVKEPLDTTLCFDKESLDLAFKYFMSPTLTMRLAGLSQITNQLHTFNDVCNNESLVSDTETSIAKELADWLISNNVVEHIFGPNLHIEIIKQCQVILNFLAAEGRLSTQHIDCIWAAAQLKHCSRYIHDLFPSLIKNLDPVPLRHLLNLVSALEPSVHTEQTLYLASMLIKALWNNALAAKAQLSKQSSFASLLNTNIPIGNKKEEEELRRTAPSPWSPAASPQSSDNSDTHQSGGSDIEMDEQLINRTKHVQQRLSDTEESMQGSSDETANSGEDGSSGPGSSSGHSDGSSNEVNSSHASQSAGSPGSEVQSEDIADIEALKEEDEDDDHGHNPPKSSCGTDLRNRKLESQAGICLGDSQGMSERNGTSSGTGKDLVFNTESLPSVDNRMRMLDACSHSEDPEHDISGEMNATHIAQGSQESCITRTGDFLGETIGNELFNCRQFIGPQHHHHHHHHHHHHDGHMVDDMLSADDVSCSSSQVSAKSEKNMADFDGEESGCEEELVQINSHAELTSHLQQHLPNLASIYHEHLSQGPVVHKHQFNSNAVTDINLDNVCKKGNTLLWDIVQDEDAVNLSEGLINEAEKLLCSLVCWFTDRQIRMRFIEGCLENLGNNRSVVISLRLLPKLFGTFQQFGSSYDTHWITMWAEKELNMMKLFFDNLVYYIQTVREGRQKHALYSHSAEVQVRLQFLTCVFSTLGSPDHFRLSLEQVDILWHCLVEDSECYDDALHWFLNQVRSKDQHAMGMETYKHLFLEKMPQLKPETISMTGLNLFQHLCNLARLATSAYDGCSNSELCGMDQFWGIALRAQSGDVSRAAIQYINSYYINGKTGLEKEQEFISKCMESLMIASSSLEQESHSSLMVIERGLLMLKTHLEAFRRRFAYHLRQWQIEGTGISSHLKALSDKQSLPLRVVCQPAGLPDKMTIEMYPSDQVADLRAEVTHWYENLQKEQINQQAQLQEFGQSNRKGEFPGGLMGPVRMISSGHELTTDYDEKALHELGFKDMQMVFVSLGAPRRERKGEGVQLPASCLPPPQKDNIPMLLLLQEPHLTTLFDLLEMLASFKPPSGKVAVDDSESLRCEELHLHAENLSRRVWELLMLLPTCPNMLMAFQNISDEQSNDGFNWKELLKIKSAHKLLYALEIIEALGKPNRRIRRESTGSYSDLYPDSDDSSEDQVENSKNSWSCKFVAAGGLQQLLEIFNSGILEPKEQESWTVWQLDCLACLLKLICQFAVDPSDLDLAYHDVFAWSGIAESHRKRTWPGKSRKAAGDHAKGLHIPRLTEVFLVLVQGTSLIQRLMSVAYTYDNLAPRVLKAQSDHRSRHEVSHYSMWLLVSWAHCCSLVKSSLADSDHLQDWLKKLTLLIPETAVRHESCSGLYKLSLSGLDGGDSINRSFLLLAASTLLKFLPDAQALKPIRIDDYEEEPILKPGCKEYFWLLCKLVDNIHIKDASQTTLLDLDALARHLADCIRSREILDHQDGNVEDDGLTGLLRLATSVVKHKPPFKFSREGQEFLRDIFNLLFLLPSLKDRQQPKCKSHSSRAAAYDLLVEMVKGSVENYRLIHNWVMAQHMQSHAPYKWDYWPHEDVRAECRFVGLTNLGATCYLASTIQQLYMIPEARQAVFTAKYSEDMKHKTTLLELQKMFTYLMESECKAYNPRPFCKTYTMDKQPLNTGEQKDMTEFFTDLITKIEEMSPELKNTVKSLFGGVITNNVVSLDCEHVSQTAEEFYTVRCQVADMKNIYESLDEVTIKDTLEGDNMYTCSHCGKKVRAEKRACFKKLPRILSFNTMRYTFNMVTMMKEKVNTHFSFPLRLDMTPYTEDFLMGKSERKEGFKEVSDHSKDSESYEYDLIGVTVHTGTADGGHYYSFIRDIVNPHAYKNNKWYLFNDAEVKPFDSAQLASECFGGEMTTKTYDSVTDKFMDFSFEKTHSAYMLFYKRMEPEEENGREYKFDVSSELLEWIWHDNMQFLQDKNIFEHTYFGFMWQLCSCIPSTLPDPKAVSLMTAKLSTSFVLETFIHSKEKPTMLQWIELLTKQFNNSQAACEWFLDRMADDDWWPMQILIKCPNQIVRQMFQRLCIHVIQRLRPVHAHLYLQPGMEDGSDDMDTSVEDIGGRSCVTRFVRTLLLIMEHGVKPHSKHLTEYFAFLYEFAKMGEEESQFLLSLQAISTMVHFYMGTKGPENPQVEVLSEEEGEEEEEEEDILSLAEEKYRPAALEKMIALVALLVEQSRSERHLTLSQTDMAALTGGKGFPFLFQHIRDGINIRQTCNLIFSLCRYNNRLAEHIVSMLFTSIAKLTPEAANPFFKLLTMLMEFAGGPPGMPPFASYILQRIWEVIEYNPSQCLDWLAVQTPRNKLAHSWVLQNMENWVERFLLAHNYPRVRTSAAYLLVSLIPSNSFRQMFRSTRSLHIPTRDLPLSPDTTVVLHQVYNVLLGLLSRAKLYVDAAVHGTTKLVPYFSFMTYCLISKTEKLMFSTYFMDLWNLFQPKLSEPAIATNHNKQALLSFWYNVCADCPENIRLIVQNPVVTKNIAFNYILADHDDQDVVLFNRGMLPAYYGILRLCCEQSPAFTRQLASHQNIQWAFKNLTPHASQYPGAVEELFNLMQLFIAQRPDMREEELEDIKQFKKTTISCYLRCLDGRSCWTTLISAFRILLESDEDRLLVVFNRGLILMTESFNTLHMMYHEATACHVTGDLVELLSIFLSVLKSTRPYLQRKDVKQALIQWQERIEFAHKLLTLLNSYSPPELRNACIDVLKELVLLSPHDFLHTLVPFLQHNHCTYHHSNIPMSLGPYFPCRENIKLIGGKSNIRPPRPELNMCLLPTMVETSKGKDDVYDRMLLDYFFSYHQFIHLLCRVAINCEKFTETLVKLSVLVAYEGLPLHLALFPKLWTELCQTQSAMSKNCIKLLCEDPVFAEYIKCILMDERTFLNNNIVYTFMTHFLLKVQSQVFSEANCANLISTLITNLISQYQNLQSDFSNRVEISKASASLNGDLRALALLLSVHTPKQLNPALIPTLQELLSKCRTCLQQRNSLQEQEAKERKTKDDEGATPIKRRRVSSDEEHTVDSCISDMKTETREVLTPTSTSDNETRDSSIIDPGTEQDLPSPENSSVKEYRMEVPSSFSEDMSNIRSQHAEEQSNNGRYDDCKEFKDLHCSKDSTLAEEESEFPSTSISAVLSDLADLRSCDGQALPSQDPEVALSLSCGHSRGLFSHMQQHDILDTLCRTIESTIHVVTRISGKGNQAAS

Cl.O=C(CCl)N1CCn2cncc2C1
inactive: USP34 -0.401 | USP36 -0.24 | USP38 -0.142 | USP39 -0.167 | USP4 -0.285
